Screening data as filed in PubChem.
ERG Ets-DNA blk – ERG Ets/DNA interaction inhibition. AID 624246. 370,000 compounds, 0.028% hits. fluorescence polarization, His-ERG Ets domain / labelled DNA. P11308. Potency, µM (titrated, usually from 76.9 µM), actives largely listed as inhibitors; active means well fitted inhibition curve with a large enough effect in the polarisation, with a control signal flat; inconclusive means small, poorly fitted or top-dose-only effect, or effect the other way, or a change in a side signal; inactive means no such curve, though single readings can be large or run the other way; the % refers to the polarisation;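 further: polarization taken with two DNA probes labelled with fluorescein and Texas red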
Target sequence (P11308 whole entry, looked up, the tested form may be a part): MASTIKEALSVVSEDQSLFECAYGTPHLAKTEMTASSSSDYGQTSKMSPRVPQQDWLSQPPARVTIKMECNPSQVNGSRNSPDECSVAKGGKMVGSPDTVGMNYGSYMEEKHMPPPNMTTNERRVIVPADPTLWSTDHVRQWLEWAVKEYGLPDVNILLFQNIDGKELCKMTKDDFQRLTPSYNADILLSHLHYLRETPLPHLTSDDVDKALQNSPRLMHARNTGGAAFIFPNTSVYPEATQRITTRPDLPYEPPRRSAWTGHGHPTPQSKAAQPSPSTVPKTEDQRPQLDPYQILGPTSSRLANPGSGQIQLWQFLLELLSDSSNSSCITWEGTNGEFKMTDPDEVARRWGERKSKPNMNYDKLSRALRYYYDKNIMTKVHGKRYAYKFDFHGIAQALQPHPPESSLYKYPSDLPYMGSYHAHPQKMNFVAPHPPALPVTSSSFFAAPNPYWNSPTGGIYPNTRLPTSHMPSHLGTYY
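His-tagged ERG Ets domain (1 uM in the protein solution; 300mM KCl, 50mM Tris-HCl, 1mM EDTA, 1mM DTT, pH 7.5) received compound, then a probe mix of 5 nM fluorescein-DNA and 100nM Texas-615-DNA. Fluorescence polarization was read for both dyes.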
RORgamma inh – inhibitors of mouse ROR gamma transcriptional activity. P51450. Drosophila S2 Gal4-RORgamma UAS-luciferase reporter, 20 h. Potency, µM (top dose mostly 53.6 µM), most hits filed as inhibitors. 310,000 compounds, 5.4% hits. AID 2551; further: nearly all actives have a fitted effect of over 60% in size
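Read-out: Photinus luciferase luminescence; inhibitors lower reporter signal. Insect Schneider cells with Gal4-ROR gamma fusion under metallothionein promoter, UAS reporter; 700 uM final copper sulfate induction, 20 hr, ambient temperature.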
VP16 counter – counter-screen for ROR gamma inhibitors: Gal4-VP16 reporter | Drosophila S2 Gal4-VP16 UAS-luciferase, luminescence, 20 h | Potency, µM (series often up to 53.6 µM), hits mostly inhibitors | 310,000 compounds, 3.5% hits | AID 2546;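 further: Gal4-VP16 expression switched on by copper sulfate through the metallothionein promoter; nearly all actives have a fitted effect of over 50% in size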
a7 integrin act – integrin-mediated muscular dystrophy alleviation activation; alpha7betagal myoblasts, beta-gal FDG fluorescence, 48 h; Potency, µM (highest dose often 38.3 µM), usual class: activators; 350,000 compounds, 0.064% hits; AID 624291; further: nearly all actives have a fitted effect of over 60% in size
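Alpha7betagal+/- myoblasts (passage 13) were plated 16-24 hr, then exposed to compounds (1:260 dilution of DMSO stock) for 48 hours at 37C. After MPER lysis, β-galactosidase reporter activity was read as FDG fluorescence (ex 480/em 540) after 30 minutes.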
Giardia kill – Giardia lamblia killing; Giardia lamblia trophozoite viability; activity change, % at 7.66 µM, hits read low; 340,000 compounds, 0.15% hits; AID 540267; in the data active means activity change below about -80%; inconclusive means between about -30% and that limit;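 further: parasites exposed to compound for two days anaerobically before the ATP read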
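Luminescence from cellular ATP indicates surviving trophozoites (100 cells/well) following 48 hrs anaerobic compound treatment at 37 deg C; signal develops 15-30 min at room temperature.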
Numbers stand for hits; 0 = inactive; ? = inconclusive; - = not tested or not shown; ! = not confirmed by another sample; [ ] = another dose, or the depositor's remark. Many of the other results were omitted from the sample, so hits are more common in it than they were. Unless noted, the call rests on the fitted dose curve; in most records, active means well fitted curve in the direction sought with a large enough effect; inconclusive means small, poorly fitted or top-dose-only effect, or another doubt; inactive means no such curve, though single readings can be large; an effect the other way counts as inactive or inconclusive.

SMILES | ERG Ets-DNA blk | RORgamma inh | VP16 counter | a7 integrin act | Giardia kill
O=C(c1cc(COc2cccc3cnccc23)on1)N1CCCC(CCCO)C1 (centres undefined) | 0 | ? | 2.82µM | 0 | 0
COc1cccc(NC(=O)C(OC(=O)c2ccc([N+](=O)[O-])o2)c2ccccc2)c1 (centres undefined) | 0 | 14µM | 0 | 0 | 0
CSc1nc(O)c(C(c2ccc(F)cc2)c2c(O)nc(SC)[nH]c2=O)c(=O)[nH]1 | 0 | - | - | 0 | 0
Cc1ccc(C2(c3noc(CN4C[C@@H](C)O[C@@H](C)C4)n3)CCCC2)cc1 | 0 | 0 | 0 | 0 | 0
CCOC(=O)c1c(C)nc(C)c(C(=O)OCC)c1-c1ccco1 | 0 | 0 | 0 | 0 | 0
COc1ccc(-c2nnc(NC(=O)c3ccc([N+](=O)[O-])o3)o2)c(OC)c1 | 0 | 7.1µM | 6.3µM | 0 | -100
CC1(C)CC(=O)C2=C(C1)N(Cc1ccccc1)C(=O)C2(NC(=O)C(C)(C)C)C(F)(F)F (centres undefined) | 0 | 11µM | 0 | 0 | 0
COc1cccc(CNC(=O)c2ccc3nc(-c4ccccc4)c(-c4ccccc4)nc3c2)c1OC | 0 | - | - | - | -
O=C(Nc1ccccc1C(=O)N/N=C/c1ccco1)c1ccc(F)cc1 | 0 | 1.1µM | 5µM | 0 | 0
O=C(Oc1ccc2ccccc2c1Br)N1CCCCCC1 | 0 | 0 | 0 | 0 | 0
C/C(=N\NC(=O)c1cc(C2CC2)nc2ccccc12)c1ccc(C)s1 | 0 | 0 | 0 | 0 | 0
CCNC(=S)NNC(=O)c1ccccc1OC(F)F | 0 | 4µM | ? | 0[7.66 µM] | 0
Clc1ccc(-c2nnc(NC3=NCCCCC3)o2)cc1 | 0 | 6.3µM | 8.9µM | 0 | 0
CN1CCN(CCCN2c3ccccc3Sc3ccc(Cl)cc32)CC1 | 0 | 2.8µM! | ? | - | 0
CCC(C)c1ccccc1NC(=O)c1cccnc1 (centres undefined) | 0 | 11µM | 0 | 0 | 0
O=C(c1ccc(N2CCN(C(=O)c3ccc(F)c(F)c3)CC2)cc1)c1cccc(F)c1 | 0 | 1.8µM | ? | 0 | 0
COc1cccc(/C=N/NC(=O)CSc2ccccc2C)c1O | 0 | 0.708µM | 0.794µM | 0 | 0
O=C(Nc1ccc2nc(-c3ccccn3)c(-c3ccccn3)nc2c1)N1CCOCC1 | 0[15.4 µM] | 0 | 0 | 0 | 0
Cc1cccn2cc(COc3ccc(-c4ccccc4)cc3)nc12 | 0 | 13µM | ? | 0 | 0
Cc1cccc(NC(=S)N2CCCCC2)c1 | 0 | ? | 18µM | 0 | 0
COc1ccc2c(c1)cc(C(=O)N/N=C/c1c(O)c(C(=O)O)cc3ccccc13)n2C | 0 | 11µM | 18µM | 0 | ?
O=C(Nc1nccs1)c1ccc(Cl)c([N+](=O)[O-])c1 | 0 | 6.3µM | 4.5µM | 0 | 0
CCCCc1ccc(/C=C(\C#N)C(N)=S)s1 | 0 | 7.1µM | ? | 0 | 0
CCCCOc1ccc(C(=O)N(Cc2nc(-c3ccc(Cl)cc3)no2)C(C)C)cc1 | 0 | - | - | - | -
COCC(=O)N1CCC2(CC1)CCN(c1ccncc1)CC2 | - | 0 | 0 | - | -
SMILES | ERG Ets-DNA blk | RORgamma inh | VP16 counter | a7 integrin act | Giardia kill
CCCCC(=O)NC(=S)Nc1nnn(CCC)n1 | 0 | 0.11µM | 0.56µM | 0 | 0
COc1cc(OC)c(/C=N/n2c(C3CCCCC3)n[nH]c2=S)c(OC)c1 | 0 | 0 | 0 | 0 | 0
O=C(COc1ccc(Cl)cc1Cl)Nc1nnc(C2=COCCO2)o1 | 0 | 3.16µM | 4.47µM | 0 | 0
C=CCn1c(-c2cccc(OC)c2OC)n[nH]c1=S | 0 | 11µM | ? | 0 | 0
C/C(=N\NC(=O)C(=O)Nc1cccc(Cl)c1)c1ccncc1 | 0 | ? | 5.6µM | 0 | 0
COc1cc(NC(=S)NCc2cccs2)cc(OC)c1 | 0 | 5.01µM | 11.2µM | 0 | 0
C/C(=N\NC(=O)c1ccccc1O)c1ccc(Br)s1 | 0 | 2µM | 2µM | 0 | 0
CCOC(=O)c1c(NC(=O)CSc2ncnc3[nH]ncc23)sc2c1CCC(C)C2 (centres undefined) | 0 | 0 | 0 | 0 | 0
CC(C)(C)OC(=O)[C@H](Cc1ccccc1)NC(=O)c1nc[nH]c1C(=O)NCc1ccccc1 | 0 | 11µM | 16µM | 0 | 0
COc1cc(OC)c(NC(=O)c2nnn(Cc3ccc(C)cc3)c2N)cc1Cl | 0 | - | - | - | -
CCOC(=O)c1nnn(-c2nonc2N)c1-c1ccc(F)cc1 | 0 | 0 | 0 | 0 | 0
Cc1cccc(CNc2ncnc3ccc(-c4c(C)noc4C)cc23)c1 | - | 2µM | 0 | - | -
COc1ccccc1CCN1CCCC(CN(C)CC(C)(C)CO)C1 (centres undefined) | 0 | 0[1.91 µM] | 0 | 0 | 0
Cc1ccc(NC(=S)Nc2ccccn2)cc1C | 0 | 0.71µM | 3.2µM | 0 | 0
O=C(O)c1ccc(Nc2nc3c(s2)CCCC3)cc1 | 0 | 1.26µM | 3.55µM | 0 | 0
COC(=O)[C@H](CCSC)NC(=O)Cn1cnc2c(OCc3ccccc3)ncnc21 | 0 | - | - | 0 | 0
O=C(Cn1nc2n(c1=O)-c1ccccc1SC2)N/N=C/c1ccncc1 | 0 | 0 | 0 | 0 | 0
CCOC(=O)c1c(-c2ccccc2)oc2ccc(OC)cc12 | 0 | 0 | 0 | 0 | ?
Cc1ccccc1C(=O)O/N=C(\N)Cc1cccs1 | 0 | 7.9µM | ? | 0 | 0
COc1ccc(NC(=O)N(C)C[C@H]2OCc3cnnn3CCCC(=O)N([C@@H](C)CO)C[C@H]2C)cc1 | - | - | - | 0 | -
Cc1ccccc1OCC(=O)NCc1ccccc1 | 0 | 0 | 0 | 0 | 0
Cc1nn(C)c(Nc2ccc(Br)cc2)c1Br | 0 | ? | 11.2µM | 0 | 0
CSCCC(NS(=O)(=O)/C=C/c1ccccc1)C(=O)O (centres undefined) | 0 | 0 | 0 | 0 | 0
COc1ccc(NC(=O)N2CCCC3(CCN(C(=O)c4csnn4)CC3)C2)cc1 | - | 0 | 0 | - | -
S=c1nc[nH]c2c1cnn2Cc1ccccc1 | 0 | 22µM | ? | 0 | 0
SMILES | ERG Ets-DNA blk | RORgamma inh | VP16 counter | a7 integrin act | Giardia kill
CC(C)CC1CC(C)(c2csc(NNC(=O)c3ccccc3)n2)OC1=O (centres undefined) | 0 | 10µM | 0 | 0 | 0
COC(=O)c1ccc(-n2c(C)cc(C(=O)CSc3cccc[n+]3[O-])c2C)cc1 | 0 | 0 | 0 | 0 | 0
CC(C)Cn1cc(NC(=O)N2CCN(c3ccc(F)cc3)CC2)c2ccccc2c1=O | 0 | - | - | - | -
CCCN(CCC)CCNC(=O)C1CCCN(S(=O)(=O)c2cccc3nsnc23)C1 (centres undefined) | 0 | - | - | - | -
Cc1nnc(SC(C)C(=O)N2CCc3ccccc32)s1 (centres undefined) | 0 | 0 | 0 | 0 | 0
COc1cc(C#N)c(NS(=O)(=O)c2ccc3[nH]c(=O)sc3c2)cc1OC | 0 | 0 | 0 | ? | 0
S=c1[nH]nc(Cc2ccccc2)n1-c1ccc(Cl)cc1 | 0 | 2.2µM | ? | 0 | 0
C/C(=C\c1ccccc1)C(=O)Nc1nccs1 | 0 | 6.3µM | ? | 0 | 0
Cc1cc(C)n2nc(SCCOc3ccccc3F)nc2n1 | 0 | ? | 0 | 0 | 0
Cc1c(S(=O)(=O)NC2CCCCC2)c(=O)n(C)c(=O)n1C | 0 | - | - | 0 | 0
CC(C)c1ccc(/C=N/n2c(COc3ccccc3)n[nH]c2=S)cc1 | 0 | ? | 10µM | 0 | 0
